# Compound activity: PubChem, The Scripps Research Institute Molecular Screening Center
# PLCb3 inh: inhibitors of human phospholipase C beta3 | Purified PLC-beta3, fluorogenic substrate, fluorescence | 370,000 tested, 0.18% active | inhibition, % at 12.2 µM | AID 720704; in the data active = inhibition above about 11%;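 note: 0% = median of compound wells on plate and 100% = full blocker control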
# ADAM10 inh: inhibitors of human ADAM10; O14672; recombinant ADAM10, EDANS/DABCYL FRET peptide cleavage, 3 h; inhibition, % at 7 µM; 370,000 tested, 0.62% active;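 active = inhibition above a per-campaign cutoff equal to the mean of compounds falling between control-based bounds plus 3 SD, cut at about 20% in these data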;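 note: 0% = DMSO wells while the 100% control is not disclosed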
# Target sequence (O14672 214-748 limits assumed): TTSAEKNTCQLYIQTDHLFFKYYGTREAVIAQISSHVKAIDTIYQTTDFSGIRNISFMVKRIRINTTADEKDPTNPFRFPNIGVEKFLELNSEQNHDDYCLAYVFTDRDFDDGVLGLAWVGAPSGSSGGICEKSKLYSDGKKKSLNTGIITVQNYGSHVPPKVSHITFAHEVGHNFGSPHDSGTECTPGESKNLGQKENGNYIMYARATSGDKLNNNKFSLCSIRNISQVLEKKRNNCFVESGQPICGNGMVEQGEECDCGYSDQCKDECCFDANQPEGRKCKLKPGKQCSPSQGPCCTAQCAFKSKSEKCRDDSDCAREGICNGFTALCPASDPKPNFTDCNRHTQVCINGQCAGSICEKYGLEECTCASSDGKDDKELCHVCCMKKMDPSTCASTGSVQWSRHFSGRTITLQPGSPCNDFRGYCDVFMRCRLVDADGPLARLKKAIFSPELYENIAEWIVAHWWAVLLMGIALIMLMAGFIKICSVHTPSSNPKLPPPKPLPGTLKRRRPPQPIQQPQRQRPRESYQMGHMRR
# KLK7 zymogen act: activates the human kallikrein-7 zymogen; activation, % at 7 µM; AID 652039; purified proKLK7, EDANS-DABCYL substrate fluorescence; 100% is mature enzyme control, 0% vehicle; 370,000 tested, 0.9% active; P49862;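 active = activation above the mean of all tested compounds plus 3 SD, computed per campaign excluding outliers beyond control limits, cut at about 13% in these data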
# PLCg1 inh: inhibitors of human phospholipase C gamma1. P19174. 370,000 tested, 0.84% active. purified PLC-gamma1, fluorogenic substrate, fluorescence. inhibition, % at 12.2 µM. AID 720700; in the data active = inhibition above about 9.5%
# ADAM17 inh: inhibitors of human ADAM17; 370,000 tested, 0.83% active; inhibition, % at 6.95 µM; P78536; recombinant ADAM17, EDANS/DABCYL FRET peptide cleavage;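 active = inhibition above the mean of compounds lying between control limits plus 3 SD, set per campaign, cut at about 8.5% in these data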;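 note: 0% = DMSO-only wells as the low control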
# proKLK7 act conf: confirmation of human kallikrein-7 zymogen activators. 3,200 tested, 68% active. shares compounds with KLK7 zymogen act. activation, % at 7 µM. purified proKLK7, EDANS-DABCYL substrate fluorescence; scaled: vehicle 0, mature enzyme 100;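 active = activation, as change over the incubation, above the mean of all tested compounds plus 3 SD, cut at about 13% in these data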
# EDANS-DABCYL int: counter-screen for kallikrein-7 activators: EDANS-DABCYL optical interference; EDANS-DABCYL substrate fluorescence interference, no enzyme, 4 h; solvent 0%, active enzyme control 100%; 3,200 tested, 80% active; shares compounds with KLK7 zymogen act; AID 686952; activation, % at 7 µM;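 active = activation above the all-compound mean plus 3 SD, ignoring values outside control-based bounds, cut at about 4.8% in these data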;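 note: value is the 4 h activation minus the activation read at time zero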
# EDANS interf: counter-screen for kallikrein-7 activators: EDANS-DABCYL interference, dose response | shares compounds with KLK7 zymogen act | EDANS-DABCYL peptide fluorescence interference, no enzyme | EC50, µM | 250 tested, 20% active;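 active = compounds that raise the fluorescence signal in this interference counterscreen, with EC50 at or below 10 µM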;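 note: intact quenched peptide substrate alone read at 355 nm excitation and 520 nm emission; signal is fluorescence gain from T0 to T4 after four hours at room temperature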
# * = called active by the depositor; i = inactive; nt = no result given. In the library only some 2.9% were active in any assay of this set; here they are far more common.
SMILES,PLCb3 inh,ADAM10 inh,KLK7 zymogen act,PLCg1 inh,ADAM17 inh,proKLK7 act conf,EDANS-DABCYL int,others
CC(=O)N1CCN(C(=O)C2CCCN(C(=O)c3ccc4c(c3)NC(=O)CS4)C2)CC1 (stereo not drawn),3,-5,1,0,0,nt,nt,
COCCN(C(=O)Cc1cccs1)c1nnc(-c2ccncc2)s1,-9,-74,17*,-8,-26,40*,42*,
CSc1nn(-c2ccc(C(=O)OC(C(=O)NC(N)=O)C(C)C)cc2)c(=S)s1 (stereo not drawn),0,-2,0,0,-1,nt,nt,
CN(C)CCNC(=O)c1cc2c(s1)-c1ccccc1OC2,i,i,68*,i,i,72*,68*,
CN(C)c1ccc(CNC(=O)/C=C/[C@H]2O[C@@H](n3ccc(=O)[nH]c3=O)[C@H](O)[C@@H]2O)cc1,1,-8,0,0,-3,nt,nt,
CCc1cc(CNC(=O)c2ccc3nc(Cc4ccc(OC)c(OC)c4)oc3c2)on1,-12,-12,-3,-5,-9,nt,nt,
Cc1ccc(C(=O)NCC(C)NC(=O)c2ccc(C)c(C)c2)cc1C (stereo not drawn),-5,11,0,4,3,nt,nt,
CC(C)CN1C(=O)C[C@@]2(C(=O)N(C)c3ccc(NS(=O)(=O)c4ccc(F)cc4)cc32)C1c1ccccc1 (stereo partly drawn),1,0,1,0,-1,nt,nt,
N=c1c(C(=O)NC2CCCC2)cc2c(=O)n3ccccc3nc2n1C1CCCC1,i,i,50*,i,i,-32,-32,
COc1ccc(S(=O)(=O)N2CCC(C(=O)N[C@@H](C)C(=O)NCc3cccnc3)CC2)cc1,0,-12,0,1,-5,nt,nt,
COc1ccc(NS(=O)(=O)c2cccc(NC(=O)c3ccccn3)c2)cc1,-8,0,0,-2,-1,nt,nt,
COc1cc(C2Nc3ccccc3C(=O)N2c2ccc(Cl)cc2)c(Cl)cc1OCC(=O)O (stereo not drawn),-436,i,22*,-369,-207,26*,27*,
O=C(CCc1nc(-c2ccccc2Cl)no1)NCCc1ccccc1,-1,4,0,1,2,nt,nt,
O=C(N[C@@H](Cc1cccnc1)C(=O)N1CCC[C@H]1C(=O)NCc1ccccc1)c1ccccc1,0,-10,0,0,-4,nt,nt,
O=C(Nc1cccc(NC(=O)c2ccc(-c3ccc(Br)cc3)o2)c1)c1ccco1,-73,-184,440*,-24,-68,446*,213*,
COc1ccc(-c2cc3ccccc3n2CC(O)CN2CCCCC2)cc1 (stereo not drawn),-40,-3,-1,-21,-1,nt,nt,
O=C(COC(=O)c1ccccc1NCCO)Nc1ccc(S(=O)(=O)NC2=NCCCCC2)cc1,i,i,23*,i,i,-32,-21,
COC(=O)c1cc(-c2cc3ccccc3o2)c(=O)n2c1CCC2,-68,-422,-4,-50,-112,nt,nt,
CCCCNC(=O)C[C@@H]1C(=O)N(CCc2ccc(Cl)cc2)C2=CCCCC[C@]21C(=O)OC,1,6,0,0,0,nt,nt,
Cc1c(-c2cccc(NC(=O)c3cccs3)c2)nc2ncccn12,i,i,62*,i,i,47*,62*,
COc1cccc(-c2cn3nc(C)c(C)nc3n2)c1,-351,-165,2,-282,-72,nt,nt,
CCc1cc2c(CN3CCN(C)CC3)cc(=O)oc2cc1O,i,i,78*,i,i,68*,75*,
Cc1nc2ccc(-c3nc4cc(N)ccc4o3)cc2[nH]1,i,-385,28*,i,-93,46*,49*,
O=c1[nH]c2cc([N+](=O)[O-])ccc2c2ccc([N+](=O)[O-])cc12,0,-5,-1,-3,0,nt,nt,
COc1ccc(C2C3=C(CCCC3=O)N(CC(=O)O)C3=C2C(=O)CCC3)cc1Br,i,i,30*,i,-496,28*,43*,
SMILES,PLCb3 inh,ADAM10 inh,KLK7 zymogen act,PLCg1 inh,ADAM17 inh,proKLK7 act conf,EDANS-DABCYL int,others
O=C(Nc1ccc2nccnc2c1)Nc1ccccc1Cl,-79,-28,20*,-57,-7,46*,44*,
CC(O)(c1ccc(F)c(F)c1)c1nc(-c2csc3ccccc23)cs1 (stereo not drawn),-2,8,0,1,6,nt,nt,
COc1ccc(/C=C/C(=O)Nc2ccncc2)cc1OC,-414,-497,17*,-339,-170,13*,13*,
CCN1CCN(CCCNC(=O)c2cc3c(s2)-c2ccccc2OC3)CC1,i,i,37*,i,i,73*,70*,
O=C(Nc1cccc(Cl)c1)Nc1ccc2nccnc2c1,-85,-31,0,-48,-11,nt,nt,
COc1cc(/C=C/C(=O)Nc2nc3ccc(S(=O)(=O)NC(C)C)cc3s2)cc(OC)c1OC,-293,-82,15*,-212,-30,59*,63*,
N#CCSc1nc2c(cc1C#N)CCCCCC2,i,-181,15*,i,-44,34*,33*,
CCCN1C(=O)c2ccccc2NC1c1cc(OC)c(OC)c(OC)c1 (stereo not drawn),-377,i,16*,-289,-341,11,16*,
CC(=O)Nc1ccc(C(=O)N2CCCCC2c2cc(C(=O)Nc3cccc4c3CCCC4)no2)cc1 (stereo not drawn),0,-8,1,2,3,nt,nt,
CC(C)OCCCNC(=O)c1cc(-c2cccs2)nc2ccccc12,i,i,15*,-458,i,13*,13*,
OC1CCCN(Cc2cccc3ccccc23)C1 (stereo not drawn),2,7,0,5,1,nt,nt,
Cc1ccc(-n2c(SCC(=O)c3ccc(O)c(O)c3)nnc2-c2ccccc2)cc1,-7,16,0,2,5,nt,nt,
CCOC(=O)Nc1sc(C)nc1-c1ccccc1,-1,0,0,-1,-3,nt,nt,
CC(C)Oc1ccc(C(=O)NC(=S)Nc2ccc(CN3CCOCC3)cc2)cc1,9,16,0,2,2,nt,nt,
CCc1ccccc1NC(=O)C1CCC(=O)N(c2ccc(OC)cc2)C1c1ccc(OC)cc1 (stereo not drawn),3,5,1,1,2,nt,nt,
CC(C)CNC(=O)COC(=O)c1cc(Cl)cc(Cl)c1N,-439,i,21*,-343,-482,-9,-16,
CCC1(O)C(=O)OCc2c1cc1n(c2=O)Cc2cc3cc(O)ccc3nc2-1 (stereo not drawn),i,i,64*,i,-219,74*,77*,
